# GPR151 activ = human GPR151 activation | Q8TDV0 | PathHunter beta-arrestin GPR151 cells, luminescence | activation, % at 11.2 µM | actives 1% (n = 650,000); in the data active = activation above about 4.9%
# MITF inh = inhibitors of human MITF. AlphaScreen MITF homodimerization, bead proximity signal. inhibition, % at 2.6 µM. actives 0.91% (n = 650,000); in the data active = inhibition above about 50%
# TEAD-YAP block = TEAD-YAP interaction inhibition. HEK-TIYL cells, TEAD-Gal4/YAP UAS-luciferase luminescence. inhibition, % at 9.12 µM. actives 1.4% (n = 640,000); in the data active = inhibition above about 32%
# FBW7 act = human FBW7 E3 ligase activation, primary screen; Q969H0; AlphaScreen FBW7–phospho-cyclin E peptide binding, activator screen; normalized activity (activation), % at 26.1 µM; actives 0.13% (n = 650,000); in the data active = normalized activity above about 1.9%;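 note: purified mutant Fbw7 with reduced substrate affinity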
# Target sequence (Q969H0 whole entry, looked up): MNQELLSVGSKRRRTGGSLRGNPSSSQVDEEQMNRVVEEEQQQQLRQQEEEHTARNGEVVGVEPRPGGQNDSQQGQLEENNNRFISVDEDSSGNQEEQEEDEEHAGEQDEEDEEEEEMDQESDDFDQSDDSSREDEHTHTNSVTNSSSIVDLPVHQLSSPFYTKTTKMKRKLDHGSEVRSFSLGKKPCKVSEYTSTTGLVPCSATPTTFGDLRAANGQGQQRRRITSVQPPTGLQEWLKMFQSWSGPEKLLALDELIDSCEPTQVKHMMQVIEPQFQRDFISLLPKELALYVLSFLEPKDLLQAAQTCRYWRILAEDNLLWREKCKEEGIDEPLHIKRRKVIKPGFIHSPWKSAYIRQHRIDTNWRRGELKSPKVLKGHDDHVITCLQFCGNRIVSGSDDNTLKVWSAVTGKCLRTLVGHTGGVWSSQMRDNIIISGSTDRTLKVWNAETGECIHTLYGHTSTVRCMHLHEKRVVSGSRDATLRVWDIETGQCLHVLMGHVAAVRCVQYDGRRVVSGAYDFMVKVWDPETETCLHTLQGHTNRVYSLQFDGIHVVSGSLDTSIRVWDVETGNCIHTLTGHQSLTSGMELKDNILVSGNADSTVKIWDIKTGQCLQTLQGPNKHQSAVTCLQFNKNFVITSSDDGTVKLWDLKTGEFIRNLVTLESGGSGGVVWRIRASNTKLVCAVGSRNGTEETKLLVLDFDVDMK
# Numbers stand for hits; – = inactive. Hits are enriched below; roughly 3.5% of the tested compounds scored in any of these assays.
SMILES,GPR151 activ,MITF inh,TEAD-YAP block,FBW7 act
CCOCC(=O)Nc1c2c(nn1C(C)(C)C)CSC2,–,–,–,–
Cc1cc(C(=O)CSc2nnc(-c3cccs3)o2)c(C)n1CC1CCCO1 (stereo unspecified),–,–,–,–
O=C(NN1C(=O)c2cccc3c([N+](=O)[O-])ccc(c23)C1=O)c1ccc([N+](=O)[O-])cc1,–,–,–,2.6
CCOc1ccc(C(=O)Nc2c3c(nn2-c2cccc(C)c2C)CS(=O)(=O)C3)cc1,–,–,–,–
Cc1ccccc1OCC(=O)Nc1ccc(I)cc1,–,–,–,–
CCCNC(=O)c1cc(-c2cccc(O)c2)on1,–,–,52.6,–
CNC(=O)c1ccc(-c2ccc(C)cc2)nc1N(C)C,–,–,–,–
Nc1nc(Nc2ccc(N3CCOCC3)cc2)cc(-c2csc3ccccc23)n1,–,–,–,–
Cc1ccc(-n2c(SCc3cc(=O)n4ccccc4n3)nc3[nH]ncc3c2=O)cc1Cl,–,–,33,–
O=C(O)c1cccc(COc2ccccc2Br)c1,–,–,65,–
Cc1cc(NCc2ccccc2)nc(Nc2ccc(N3CCOCC3)cc2)n1,–,–,49,–
Oc1ccc(Br)cc1CN1CCN(Cc2cccnc2)CC1,–,67,–,–
COc1ccc(S(=O)(=O)Nc2cc3c(cc2C(C)=O)OCO3)cc1,–,–,38.2,–
COc1ccc(NC(=O)COc2ccc(C(C)C)cc2)c(OC)c1,–,–,–,2.1
Cc1ccc(-c2cccc3cnc(Nc4cccc(C(=O)N5CCOCC5)c4)nc23)cn1,–,–,32.4,–
COC(=O)c1ccc(OC(=O)c2ccc(OC)c([N+](=O)[O-])c2)cc1,–,–,–,–
O=C(Nc1cccc(-c2ccn[nH]2)c1)c1ccc(F)c(F)c1,–,–,–,–
Cc1noc(C)c1-c1ncc(C(=O)NCCN2CCOCC2)s1,–,–,–,–
Cn1nnnc1Sc1ccc([N+](=O)[O-])c2cnccc12,–,–,35.2,–
O=C(NCC(c1cccs1)N1CCOCC1)c1ccc(Cl)s1 (stereo unspecified),–,–,57,–
CCOC(=O)c1ccc(Oc2nc(NC)nc(OC)n2)cc1,–,–,–,1.9
c1cnc2ccc(Nc3nccc(Nc4ccc(N5CCOCC5)cc4)n3)cc2c1,–,–,82,–
CCOC(=O)C1CCN(Cc2cc(Cl)c3cccnc3c2O)CC1,–,–,72,–
CCOc1ccccc1NC(=O)c1cnc(N2CCN(c3ccccn3)CC2)c2ccccc12,–,–,55,–
CCCCC(C(=O)O)N1C(=O)/C(=C\c2ccco2)SC1=S (stereo unspecified),–,–,–,–
SMILES,GPR151 activ,MITF inh,TEAD-YAP block,FBW7 act
CCc1ccc(C2=CC(c3ccc(OC)c(OC)c3)n3ncnc3N2)cc1 (stereo unspecified),–,–,33,–
O=[N+]([O-])c1ccc(Cc2nnc(-c3ccc(F)cc3)o2)cc1,–,–,–,–
NC(=O)c1ccccc1Nc1cc(Nc2ccc(-n3cnc(N4CCOCC4)n3)cc2)ncc1C(F)F,–,–,42,–
O=C(Cn1c(=S)[nH]c2ccccc2c1=O)N1CCN(c2ccccn2)CC1,–,–,–,–
CC1=NN(c2ccccc2)C(=O)C1N=Nc1cccc(O)c1 (stereo unspecified),–,–,48.7,–
COc1ccc(-c2nc(NC3CCN(Cc4ccccc4)CC3)c3ncn(-c4ccsc4)c3n2)cc1,–,–,–,–
O=C1C=C(NCc2ccccc2)c2ccccc2C1=O,–,–,51,–
O=C(Nc1ccc(-c2nc3ccccc3s2)cc1)c1cccc(N2C(=O)CCC2=O)c1,–,–,–,–
COc1cccc(N2C(=O)NC(=O)/C(=C/c3ccc([N+](=O)[O-])o3)C2=O)c1,–,67,–,–
Oc1cccc(-c2cnn3c(NCCCN4CCOCC4)ccnc23)c1,–,–,–,–
C/C(=N\Nc1ccc([N+](=O)[O-])cc1)c1ccccc1Cl,–,–,–,–
COc1cccc(/C=C2/NC(=S)NC2=O)c1O,–,–,41.2,–
CC1CCCC(NC(=O)NC(=O)COC(=O)CNC(N)=O)C1C (stereo unspecified),–,–,–,–
CN(C)c1ccc(C2NC(=S)NC3=C2N2CCC3CC2)cc1 (stereo unspecified),–,–,–,–
CCOC(=O)CSc1nc2ccsc2c(=O)n1-c1ccc(C)c(C)c1,–,–,–,–
CC(NCCN1CCNCC1)c1cc(C(C)(C)C)cc2c1CCC2(C)C (stereo unspecified),–,–,64.0,–
CCOc1ccc(C2C(C(=O)Nc3cc(Cl)c(OC)cc3OC)c3ccccc3C(=O)N2CCN2CCOCC2)cc1 (stereo unspecified),–,–,–,–
COc1ccc(C2=NN(C(=O)c3cc(OC)c(OC)c(OC)c3)C(c3ccc(C)cc3)C2)cc1OC (stereo unspecified),–,–,46,–
CCn1cc(/C=C/c2nc(O)c([N+](=O)[O-])c(=O)[nH]2)c2ccccc21,–,–,–,–
CSCCC(NC(=O)CCN1C(=O)c2ccccc2C1=O)C(=O)O (stereo unspecified),–,–,–,–
Cc1nc2c(C)cccn2c1C(=O)NCc1ccc2c(c1)OCO2,–,–,34,–
COC(=O)c1cccc(NC(=O)COc2ccccc2Cl)c1,–,–,–,–
Fc1ccc2nc(Nc3nc(-c4ccncc4)cs3)sc2c1,–,–,–,–
O=C(c1ccc2c(c1)OCCO2)C1CCN(C(=O)Nc2cccc(F)c2)CC1,–,–,–,–
O=C(NCCN1CCN(C(=O)c2cccc([N+](=O)[O-])c2)CC1)C(=O)Nc1ccc(Br)cc1,–,–,–,–
SMILES,GPR151 activ,MITF inh,TEAD-YAP block,FBW7 act
COc1ccc(-c2nc3ccccc3[nH]2)cc1,–,–,49.7,–
COc1cccc(N2C[C@@H]3C[C@@H](c4cnn(-c5ccccc5)c4)N4CCC[C@@]34C2=O)c1,–,–,37,–
CC(=O)c1ccc(-c2nnc(CCC(=O)NCC(F)(F)F)o2)s1,–,–,–,–
c1ccc2c(c1)nc(NCCCN1CCOCC1)c1nnnn12,–,–,–,–
O=C(c1cccc(-n2c(=S)[nH]c3cc(Cl)ccc3c2=O)c1)N1CCN(c2ccc(F)cc2)CC1,–,–,–,–
COc1ccccc1N1CCN(c2ncc(C(=O)NCc3cccnc3)c3ccccc23)CC1,–,–,37,–
COc1ccc(C(=O)Nc2cnc3ccccc3c2)cc1,–,–,84,–
Cc1cc(C(C)(C)C)ccc1OCCCn1ccnc1,–,–,–,–
COc1cccc(/C=N/NC(=O)Cn2c3ccccc3c(=O)c3ccccc32)c1O,–,–,50.4,–
Nc1ccc2oc(-c3ccccc3)nc2c1,–,–,–,–
Cc1ccc(S(=O)(=O)Nc2cccc(C(=O)NCc3cccnc3)c2)cc1,–,–,58,–
OCCCNc1ccc2ncc(-c3ccccc3F)n2n1,–,–,56,–
CC(=NCc1ccccc1)c1c(O)n(C)c(=O)n(C)c1=O,–,–,–,–
CCOc1ccc(/C=C2\C(=O)NC(=S)N(CC)C2=O)c2ccccc12,–,–,–,–

# Bioassay records (PubChem BioAssay)
